Data as given in ChEMBL document CHEMBL3433997, “St. Jude Leishmania screening dataset” (2016).

Assays:
Assay type in all cases: functional
[1] = target: Solute carrier family 2, facilitated glucose transporter member 1 (Homo sapiens) (UniProt P11166); assay: ST_JUDE_LEISH: Cytotoxicity at 2uM final concentration against transgenic Leishmania Mexicana promastigotes LmGLUT1 that are glucose transport deficient and complemented with the human glucose transporter GLUT1. Activity is measured by DNA content using SYBR green in vitro
[2] = target: Hexose transporter 1 (Plasmodium falciparum) (UniProt O97467); assay: ST_JUDE_LEISH: Cytotoxicity at 2uM final concentration against transgenic Leishmania Mexicana promastigotes LmPfHT that are glucose transport deficient and complemented with the Plasmodium falciparum hexose transporter. Activity is measured by DNA content using SYBR green in vitro
[3] = target: Glucose transporter (Leishmania mexicana) (UniProt O61059); assay: ST_JUDE_LEISH: Cytotoxicity at 2uM final concentration against transgenic Leishmania Mexicana promastigotes LmGT2 that are glucose transport deficient and complemented with the L. Mexicana glucose transporter 2. Activity is measured by DNA content using SYBR green in vitro

Sequence of Solute carrier family 2, facilitated glucose transporter member 1 (Homo sapiens) (P11166 whole entry): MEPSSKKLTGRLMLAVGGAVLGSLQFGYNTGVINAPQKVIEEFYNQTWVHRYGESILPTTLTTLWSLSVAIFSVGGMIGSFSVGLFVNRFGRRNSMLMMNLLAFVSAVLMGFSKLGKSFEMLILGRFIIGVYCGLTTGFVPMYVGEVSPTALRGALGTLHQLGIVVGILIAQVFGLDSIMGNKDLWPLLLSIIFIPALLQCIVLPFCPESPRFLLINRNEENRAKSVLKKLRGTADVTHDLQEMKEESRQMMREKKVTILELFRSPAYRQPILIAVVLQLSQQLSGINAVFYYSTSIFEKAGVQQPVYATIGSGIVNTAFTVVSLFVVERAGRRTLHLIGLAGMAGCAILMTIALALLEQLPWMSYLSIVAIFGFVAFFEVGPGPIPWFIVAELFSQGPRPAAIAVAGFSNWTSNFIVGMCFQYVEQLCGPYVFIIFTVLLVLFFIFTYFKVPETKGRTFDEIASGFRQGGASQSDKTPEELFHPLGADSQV

| SMILES | inhibition [1] [%] | inhibition [2] [%] | inhibition [3] [%] |
| --- | --- | --- | --- |
| Cc1cccc2c(CON3C(N)=NC(N)=NC3(C)C)cccc12 | 0.73 | 1.67 | 1.51 |
| CC(Oc1ccc(C(=O)c2ccc(F)cc2)cc1)C(=O)N1CCc2ccccc21 (stereo not drawn) | -1.44 | -0.96 | 0.7 |
| CCc1cn2c3c(cc(C(=O)N[C@@H](Cc4ccccc4)[C@H](O)CN[C@@H](C)CC)cc13)N(C)S(=O)(=O)CC2 | 0.43 | 2.23 | -0.58 |
| COc1cc2nccc(Nc3ccc4c(cnn4Cc4cccc(F)c4)c3)c2cc1OC | 6.91 | 4.66 | 1.56 |
| COc1cc(/C=C/C(=O)NCC(CCNc2cc(=O)c3ccccc3[nH]2)NCc2cc(Br)cc(Br)c2)cc(OC)c1 (stereo not drawn) | 2.85 | 3.71 | 2.37 |
| O=C(c1cc(-c2cccs2)n[nH]1)N1CCN(S(=O)(=O)c2ccc(Cl)cc2)CC1 | 2.31 | 2.77 | 1.76 |
| CNC(=O)c1cnc(Nc2ccc(N3CCN(C)CC3)cc2)nc1Nc1cccc(OC)c1 | 3.74 | 2.74 | 5.02 |
| CCN(CC)CCN(Cc1ccc(-c2ccc(C(F)(F)F)cc2)cc1)C(=O)c1ccc(-c2ccc(C#N)cc2)cc1 | 2.48 | 0.49 | 2.37 |
| CCN1CCN(c2cc(C)c3cc(NC(=O)c4cccc(OC)c4)ccc3n2)CC1 | 15.2 | 15.3 | 13.7 |
| Cc1cc(N)c2cc(NC(=O)/C=C/c3ccc([N+](=O)[O-])cc3)ccc2n1 | 3.11 | 1.19 | 0.94 |
| Fc1ccc2[nH]c(-c3ccc(-c4ccc(CNCCN5CCNCC5)cc4)cc3)nc2c1 | -0.25 | 1.53 | 0.99 |
| C=CC[C@H](C[C@H](O)[C@H](Cc1ccccc1)NC(=O)c1ccc(-c2cccnn2)cc1)C(=O)NC1CCCCC1 | -1.55 | -0.85 | -1.31 |
| NS(=O)(=O)c1ccc(CNc2ccc3ncc(-c4ccc(Cl)cc4)n3n2)cc1 | -0.09 | 0.08 | -0.35 |
| COC(=O)C(c1ccc(NC(=O)[C@H](CC(C)C)NC(=O)OC(C)(C)C)cc1)c1ccc(NC(=O)[C@H](CC(C)C)NC(=O)OC(C)(C)C)cc1 | -0.28 | 0.91 | 0.27 |
| c1cncc(Oc2ccc(Nc3ccnc4cc(-c5cccc(CNCCN6CCOCC6)c5)ccc34)cc2)c1 | 0.19 | -1.57 | 1.1 |
| Cc1cccc2nc(-c3cccc(-c4cccc(NC(=O)c5ccoc5)c4)c3)[nH]c12 | 5.99 | 5.37 | 0.26 |

| SMILES | inhibition [1] [%] | inhibition [2] [%] | inhibition [3] [%] |
| --- | --- | --- | --- |
| Cc1cc(F)ccc1C1CCN(CCCCNC(=O)c2ccc(NC(=O)c3ccc(Cl)cc3)cc2)CC1 | 1.66 | 0.36 | 0.87 |
| O=C(/C=C/c1ccc(Cl)c(Cl)c1)NC1CCN(CCNC(=O)c2cccc(Cl)c2)CC1 | 4.41 | 3.11 | 2.53 |
| Cc1ccc(NC(=O)c2ccc(-c3cc4cc(Cl)c(Cl)cc4[nH]3)cc2)cc1OCCN1CCCC1 | -0.06 | -0.67 | 0.15 |
| CNCCNCc1cccc(-c2ccc(-c3nc4cc(C(F)(F)F)ccc4[nH]3)cc2)c1 | 0.41 | 2.51 | 2.03 |
| COc1ccc(OC(C)CNC(=O)c2cc([N+](=O)[O-])ccc2-c2ccc(OC)cc2)cc1 (stereo not drawn) | 0.03 | -1.79 | -4.55 |
| CCN(CC)CCN(Cc1ccc(-c2ccc(C(F)(F)F)cc2)cc1)C(=O)Cn1c(CCc2ccc(F)c(F)c2F)nc(=O)c2ccc(F)cc21 | 3.42 | 0.08 | -0.03 |
| CNCCNCc1cccc(-c2cccc(-c3nc4cc(F)ccc4[nH]3)c2)c1 | 10.2 | 7.92 | 7.49 |
| NC1=NC(c2ccccc2)(c2ccccc2)C(=O)N1CCOc1ccccc1 | 1.06 | 0.96 | 2 |
| CN1CCN(Cc2ccc(-c3ccc4c(Nc5ccc(F)cc5Cl)ccnc4c3)o2)CC1 | 0.53 | 0.83 | 1.39 |
| CN1CCN(CCCN(Cc2cccc(-c3ccc(CNCCc4ccccc4)cc3)c2)C(=O)c2cccs2)CC1 | 4.14 | 4.22 | 3.91 |
| CC(C)(C)c1cc(C(=O)Nc2cccnc2)cc(C(=O)Nc2cccnc2)c1 | 2.58 | 1.97 | 2.38 |
| COc1cccc(NC(=O)COc2ccc(C(=O)Nc3nc4ccccc4[nH]3)cc2)c1 | 2.45 | 2.07 | -1.7 |
| N=C(N)NN=Cc1ccc2ccc3ccccc3c2c1 | 5.52 | 7.75 | 4.14 |
| CS(=O)(=O)c1cccc(-c2cnc3[nH]cc(-c4ccc(CCC(=O)O)cc4)c3c2)c1 | 0.77 | 1.38 | 0.31 |
| COc1cc2c(cc1OC)CN(CCCCNC(=O)c1ccc(NC(=O)c3cc(Cl)cc(Cl)c3)cc1)CC2 | 2.09 | 3.93 | 6.32 |
